This note sets out measurements from ChEMBL document CHEMBL1961873, “Compounds: GSK PKIS; Assays: Nanosyn kinase panel” (2012).

Several values for one entry are separate records, joined by “and”; a condition that tells them apart may be missing. Identical values can stand only once.
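Note: each value is a mean percent inhibition of SGK2 from the GSK PKIS kinase screen.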

In the assay the target is T1, Serine/threonine-protein kinase Sgk2 (Homo sapiens) (UniProt Q9HBY8).
T1 sequence (whole entry): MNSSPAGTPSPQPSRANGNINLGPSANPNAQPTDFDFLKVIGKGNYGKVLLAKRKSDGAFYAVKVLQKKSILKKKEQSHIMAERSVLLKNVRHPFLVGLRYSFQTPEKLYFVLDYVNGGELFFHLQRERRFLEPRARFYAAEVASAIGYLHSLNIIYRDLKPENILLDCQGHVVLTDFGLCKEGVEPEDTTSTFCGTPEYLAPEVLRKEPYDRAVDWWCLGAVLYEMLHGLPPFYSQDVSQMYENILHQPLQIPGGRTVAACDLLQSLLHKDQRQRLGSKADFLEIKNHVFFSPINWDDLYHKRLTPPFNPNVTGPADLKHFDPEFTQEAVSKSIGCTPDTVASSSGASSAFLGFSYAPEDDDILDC
As to conditions: at 0.1 µM.
With `c1cnn2ncc(-c3ccnc(NCCCN4CCOCC4)n3)c2c1`, the inhibition is 0.34%.
The value for `FC(F)(F)CNc1nccc(-c2cnn3ncccc23)n1` was 0%; that for `CCS(=O)(=O)c1ccc(OC)c(Nc2ncc(-c3cccc(F)c3)o2)c1` was 0.06%; that for `COc1ccc(Nc2ncc(-c3ccccc3)o2)cc1OC` was 1.33%.
Regarding `Cc1nnc(-c2cccc(-c3ccc(C(=O)NCC4CC4)cc3)c2)o1`, the inhibition is 2.96%.
Regarding `COc1cc(N2CCN(C(C)C)CC2)ccc1Nc1nc(Nc2cccc3ncccc23)c2cc[nH]c2n1`, the inhibition is -3.32%.
Consider `Cn1c(-c2nonc2N)nc2cnccc21`, for which the inhibition was determined as 5.57%.
With `CC1=C(C(=O)Nc2ccc3[nH]nc(C)c3c2)C(c2ccc(C(F)(F)F)cc2)CC(=O)N1` (stereo unspecified) the figure was 0.38%.
For `CN1CCC(n2cnc(-c3ccc(F)cc3)c2-c2ccnc(NCCO)n2)CC1`, the inhibition was 0.04%.
The value for `COc1cc(Nc2ncc(-c3ccccc3)o2)cc(OC)c1` was 3.93%; that for `CC1=C(C(=O)Nc2ccc3[nH]ncc3c2)C(c2ccc(F)cc2)N=C(c2ccc(C(F)(F)F)nc2)N1` (stereo unspecified) was 2.27%; that for `Cc1ccc(-c2cc3c(NC(=O)C4CC4)ncnc3o2)cc1` was 5.33%.
Turning to `O=C1Nc2ccccc2/C1=C1\CCc2cc(O)ccc21`, the inhibition stood at 2.24%.
With `CN(C)CCNC(=O)Nc1ccc(N(C)c2ccnc(Nc3ccc(CS(C)(=O)=O)cc3)n2)cc1` the figure was 0.71%; with `CS(=O)(=O)CCNCc1ccoc1-c1ccc2ncnc(Nc3ccc(OCc4ccccc4)cc3)c2c1`, 2.28%.
In the case of `CS(=O)(=O)Nc1ccc(-c2ccc3c(NC(=O)C4CC4)n[nH]c3c2)cc1`, the inhibition came to 0.2%.
For the compound `O=C(Nc1n[nH]c2nnc(-c3cccnc3)cc12)C1CC1`, the inhibition is -0.62%.
Turning to `CC1(C)CC(n2cnc(-c3ccc(F)cc3)c2-c2ccnc(N)n2)CC(C)(C)N1`, the inhibition is -3.17%.
For the compound `CNC(=O)c1ncccc1Nc1nc(Nc2cc3c(cc2OC)CCCN3C(=O)CN(C)C)nc2[nH]ccc12`, the inhibition came out at 0.57%.
As for `COc1cccc(-n2ncc3c(N/N=C/c4ccc(C(=O)NCCN(C)C)cc4)ncnc32)c1`, the inhibition was found to be 6.05%.
In the case of `Cc1c2ccc(N(C)c3ccnc(Nc4cccc(S(N)(=O)=O)c4)n3)cc2nn1C`, the inhibition amounted to 2.67%.
On to `OCCCNc1nccc(-c2c(-c3ccc(F)cc3)nn3cc(C(F)(F)F)ccc23)n1`, for which the inhibition stood at 1.44%.
In the case of `COc1cccc(Nc2nccc(-c3cnn4ncccc34)n2)c1`, the inhibition turned out to be 7.46%.
With `O=C(O[C@H]1CN[C@H](C#Cc2cc3ncnc(Nc4ccc(OCc5cccc(F)c5)c(Cl)c4)c3s2)C1)N1CCOCC1` the figure was 6.81%; with `NS(=O)(=O)c1ccc(N/N=C2\C(=O)Nc3ccc(C(=O)NCc4ccncc4)cc32)cc1`, 0.65%.
Take `CS(=O)(=O)CCNCc1ccc(-c2ccc3ncnc(Nc4ccc(OCc5ccccc5)cc4)c3c2)o1`: the inhibition amounted to 2.02%.
In the case of `CCOc1ccc2c(-c3ccnc(Nc4cc(OC)cc(C(F)(F)F)c4)n3)cnn2n1`, the inhibition turned out to be 0.96%.
Consider `Nc1nonc1-c1nc2cnccc2n1C1CC1`, for which the inhibition was 8.13% and 8.47%.
Turning to `CCN1CCC(C(=O)Nc2n[nH]c3nnc(-c4cccc(F)c4F)cc23)CC1`, the inhibition is 2.32%.
Take `CS(=O)(=O)CCNCc1ccc(-c2ccc3ncnc(Nc4ccc(OCc5cccc(C(F)(F)F)c5)cc4)c3c2)o1`: the inhibition was determined as 4.41%.
For `Nc1nccc(-c2c(-c3ccc(F)cc3)ncn2C2CCNCC2)n1`, the inhibition is -3% and 1.37%.
